Hit rate of the full screen: of about 39,000 compounds, about 3,300 (8.5%) were called active. This excerpt belongs to a sample that is enriched for actives.

The assay deals with HepG2. The assay is described as follows: cytotoxicity call (relative viability < 0.9). As to conditions: 10 µM.
For the compound `C[C@@H]1CCCCO[C@@H](CN(C)Cc2ccc(C(=O)O)cc2)[C@@H](C)CN([C@H](C)CO)C(=O)c2cc(NS(=O)(=O)c3ccc(F)cc3)ccc2O1`, the cytotoxicity call is “inactive”.

For the compound `Cc1noc(C)c1NC(=O)Nc1ccc2c(c1)C(=O)N([C@H](C)CO)C[C@H](C)[C@H](CN(C)S(=O)(=O)c1ccc(F)cc1)OCCCC[C@H](C)O2`, the cytotoxicity call was “inactive”.

Take `Cn1c(=O)c2[nH]c(C3CCCC3)nc2n(C)c1=O`: the cytotoxicity call was “inactive”.

For `C[C@H]1CN([C@@H](C)CO)C(=O)c2cccc(NS(=O)(=O)c3cn(C)cn3)c2O[C@H]1CN(C)CC1CCCCC1`, the cytotoxicity call is “inactive”.

With `O=C1O[C@@H](c2ccccc2)[C@@H](c2ccccc2)N2[C@@H](c3ccccc3OCCO)[C@]3(C(=O)Nc4ccc(C#CC5(O)CCCCCC5)cc43)[C@@H](C(=O)N3CCCCCCC3)[C@H]12`, the cytotoxicity call was “inactive”.

Take `C[C@H](CO)N1C[C@H](C)[C@@H](CN(C)C(=O)Nc2ccccc2)Oc2cc(Br)ccc2S1(=O)=O`: the cytotoxicity call is “inactive”.

With `Cc1ccc(S(=O)(=O)N(C)C[C@H]2Oc3ccc(NC(=O)Nc4ccc(C(F)(F)F)cc4)cc3C(=O)N([C@@H](C)CO)C[C@@H]2C)cc1`, the cytotoxicity call is “inactive”.

Turning to `C[C@@H]1CN([C@H](C)CO)C(=O)c2cccc(NC(=O)c3ccncc3)c2O[C@@H]1CN(C)S(=O)(=O)c1cccs1`, the cytotoxicity call was “active”.

Take `Cc1ccc(S(=O)(=O)N(C)C[C@H]2OCCCC[C@@H](C)Oc3ccc(NC(=O)Cc4ccccc4)cc3C(=O)N([C@@H](C)CO)C[C@@H]2C)cc1`: the cytotoxicity call was “inactive”.

As for `O=C(C[C@H]1CC[C@H]2[C@@H](COC[C@H](O)CN2C(=O)Nc2ccc(C(F)(F)F)cc2)O1)NCCc1ccncc1`, the cytotoxicity call was “inactive”.

As for `C[C@H](CO)N1C[C@H](C)[C@H](CN(C)Cc2ccc(C(F)(F)F)cc2)OCCCC[C@H](C)Oc2ccc(NC(=O)Nc3ccc(C(F)(F)F)cc3)cc2C1=O`, the cytotoxicity call was “active”.

`COc1ccc(NC(=O)N(C)C[C@@H]2OCCCC[C@H](C)Oc3ccc(NC(=O)c4ccccc4)cc3C(=O)N([C@H](C)CO)C[C@H]2C)cc1`: the cytotoxicity call is “inactive”.

Regarding `C[C@H]1CN([C@@H](C)CO)S(=O)(=O)c2ccc(C#Cc3ccncc3)cc2O[C@H]1CN(C)C(=O)C1CCC1`, the cytotoxicity call is “inactive”.

In the case of `COc1ccc(S(=O)(=O)N(C)C[C@H]2OCCCC[C@@H](C)Oc3ccc(NC(=O)c4ccccc4)cc3C(=O)N([C@@H](C)CO)C[C@@H]2C)cc1`, the cytotoxicity call was “inactive”.

With `CCOC(=O)[C@H]1C/C=C/C[C@H](C(=O)OCC)C(=O)O[C@H]2[C@@H](OC)O[C@H](CO)[C@@H](OC(=O)Nc3ccc(Br)cc3)[C@@H]2OC1=O`, the cytotoxicity call is “active”.

In the case of `COc1ccc(NC(=O)Nc2ccc3c(c2)C(=O)N([C@@H](C)CO)C[C@@H](C)[C@@H](CN(C)Cc2ccc(C(F)(F)F)cc2)O3)cc1`, the cytotoxicity call was “active”.

Take `Cc1ccc(S(=O)(=O)N[C@@H]2CC[C@@H](CC(=O)NCc3ccc(Cl)c(Cl)c3)O[C@@H]2CO)cc1`: the cytotoxicity call was “inactive”.

Regarding `Cc1noc(C)c1NC(=O)N(C)C[C@@H]1OCCCC[C@H](C)Oc2ccc(NS(=O)(=O)c3cccs3)cc2C(=O)N([C@@H](C)CO)C[C@H]1C`, the cytotoxicity call was “inactive”.

In the case of `C[C@@H]1CN([C@@H](C)CO)C(=O)c2cc(NC(=O)C3CC3)ccc2O[C@@H]1CN(C)C(=O)Nc1ccc2c(c1)OCO2`, the cytotoxicity call was “inactive”.

Consider `Cc1ccc(S(=O)(=O)N[C@@H](Cc2ccccc2)C(=O)NCCCn2cc(CN3C(=O)COC[C@H]3c3ccccc3)nn2)cc1`, for which the cytotoxicity call was “inactive”.

For the compound `C[C@@H]1CCCCO[C@@H](CN(C)Cc2ccc(Cl)c(Cl)c2)[C@H](C)CN([C@H](C)CO)C(=O)c2cc(NC(=O)CCC(F)(F)F)ccc2O1`, the cytotoxicity call was “inactive”.

For the compound `CCC(C)C1NC(=O)C(CCNCS(=O)(=O)[O-])NC(=O)C(NC(=O)C(CCNCS(=O)(=O)[O-])NC(=O)C(NC(=O)C(CCNCS(=O)(=O)[O-])NC(=O)CCCCC(C)C)C(C)O)CCNC(=O)C(C(C)O)NC(=O)C(CCNCS(=O)(=O)[O-])NC(=O)C(CCNCS(=O)(=O)[O-])NC(=O)C(C(C)CC)NC1=O.[Na+].[Na+].[Na+].[Na+].[Na+]` (stereo not drawn), the cytotoxicity call was “active”.

Turning to `C[C@H]1CN([C@@H](C)CO)C(=O)c2cc(NC(=O)Nc3cccc4ccccc34)ccc2O[C@H]1CN(C)Cc1ccc(-c2ccccc2)cc1`, the cytotoxicity call was “inactive”.

As to `Cl.N=C(N)NCCCC(N)C(=O)O` (stereo not drawn), the cytotoxicity call was “inactive”.

With `CC(C)NC(=O)N(C)C[C@@H]1Oc2ccc(NC(=O)C3CCCCC3)cc2CC(=O)N([C@@H](C)CO)C[C@@H]1C`, the cytotoxicity call is “inactive”.

`COc1ccc(S(=O)(=O)Nc2ccc3c(c2)C(=O)N([C@H](C)CO)C[C@H](C)[C@@H](CN(C)Cc2ccc(Cl)c(Cl)c2)OCCCC[C@H](C)O3)cc1`: the cytotoxicity call was “active”.

Take `C[C@H](CO)N1C[C@H](C)[C@@H](CN(C)Cc2ccc(C(=O)Nc3ccccc3N)cc2)Oc2ccc(NC(=O)Nc3cccc4ccccc34)cc2C1=O`: the cytotoxicity call is “inactive”.

As for `C[C@H](CO)N1C[C@H](C)[C@H](CN(C)C(=O)[C@H](C)c2ccccc2)OCc2ccccc2-c2c(n(C)c3ccccc23)C1=O`, the cytotoxicity call is “active”.

Take `COCCNC(=O)C[C@@H]1CC[C@@H]2[C@H](COc3ccc(NC(=O)Nc4cccc(F)c4)cc3C(=O)N2C)O1`: the cytotoxicity call is “inactive”.

Consider `C[C@@H]1CCCCO[C@@H](CN(C)Cc2ccc(C(=O)O)cc2)[C@H](C)CN([C@@H](C)CO)C(=O)c2cc(NC(=O)c3ccccc3)ccc2O1`, for which the cytotoxicity call is “inactive”.

`C[C@H](CO)N1C[C@H](C)[C@@H](CN(C)Cc2ccc(C(F)(F)F)cc2)Oc2ccc(NC(=O)Cc3ccccc3)cc2CC1=O`: the cytotoxicity call was “inactive”.

In the case of `Cc1noc(C)c1S(=O)(=O)Nc1ccc2c(c1)C(=O)N([C@@H](C)CO)C[C@@H](C)[C@@H](CN(C)C(=O)Nc1ccc(C(F)(F)F)cc1)OCCCC[C@H](C)O2`, the cytotoxicity call is “inactive”.

Turning to `C[C@H](CO)N1C[C@H](C)[C@H](CN(C)CC2CCCCC2)OCCCC[C@H](C)Oc2ccc(NC(=O)Nc3cccc4ccccc34)cc2C1=O`, the cytotoxicity call was “active”.

As for `O=C(CN1CCOCC1)NCC[C@H]1CC[C@@H](NC(=O)c2ccc3c(c2)OCO3)[C@@H](CO)O1`, the cytotoxicity call was “inactive”.

Take `COc1ccc(C#Cc2cnc3c(c2)C(=O)N([C@H](C)CO)C[C@H](C)[C@H](CN(C)C(=O)NC(C)C)O3)cc1OC`: the cytotoxicity call is “inactive”.

For the compound `C[C@H]1CCCCO[C@H](CN(C)Cc2ccc(Cl)c(Cl)c2)[C@@H](C)CN([C@@H](C)CO)C(=O)c2cc(NC(=O)CCC(F)(F)F)ccc2O1`, the cytotoxicity call is “inactive”.

Turning to `C[C@@H]1CCCCO[C@H](CN(C)Cc2ccc(Cl)c(Cl)c2)[C@@H](C)CN([C@@H](C)CO)C(=O)c2cc(NS(=O)(=O)c3ccccc3)ccc2O1`, the cytotoxicity call was “active”.

As for `C[C@@H]1CN([C@@H](C)CO)C(=O)c2cc(NC(=O)Nc3cccc4ccccc34)ccc2O[C@@H]1CN(C)C(=O)Nc1ccccc1`, the cytotoxicity call is “inactive”.

Turning to `CCOC(=O)[C@@H](N)Cc1ccc(O)c(O)c1`, the cytotoxicity call is “inactive”.

With `CCNC(=O)[C@H]1[C@H](CO)[C@H]2Cn3c(ccc(-c4ccc(OC)cc4)c3=O)[C@@H]1N2S(C)(=O)=O`, the cytotoxicity call is “inactive”.

In the case of `COCCOC(=O)N1C(=O)[C@@]2(c3cc(C#CC4(O)CCCCCC4)ccc31)[C@H](c1ccccc1OCCO)N1[C@H](c3ccccc3)[C@H](c3ccccc3)OC(=O)[C@H]1[C@@H]2C(=O)N1CCc2cc(OC)c(OC)cc2C1`, the cytotoxicity call was “inactive”.

For `C[C@@H]1CCCCO[C@H](CN(C)C(=O)Nc2ccccc2)[C@H](C)CN([C@H](C)CO)C(=O)c2cc(NC(=O)c3ccncc3)ccc2O1`, the cytotoxicity call is “inactive”.

For `Cc1ccc(S(=O)(=O)Nc2ccc3c(c2)CC(=O)N([C@H](C)CO)C[C@@H](C)[C@H](CN(C)Cc2ccc(-c4ccccc4)cc2)O3)cc1`, the cytotoxicity call is “active”.

For the compound `COc1ccc(S(=O)(=O)Nc2ccc3c(c2)C(=O)N([C@@H](C)CO)C[C@@H](C)[C@@H](CN(C)Cc2ccc(Cl)c(Cl)c2)OCCCC[C@@H](C)O3)cc1`, the cytotoxicity call was “active”.

As to `CO[C@H]1CN(C)C(=O)c2cc(NS(C)(=O)=O)ccc2OC[C@H](C)N(C(=O)C2CCCCC2)C[C@H]1C`, the cytotoxicity call was “inactive”.

`Cc1ccc(CSc2ncc(C(F)(F)F)cc2Cl)cc1`: the cytotoxicity call is “inactive”.

In the case of `C[C@@H]1CCCCO[C@H](CN(C)CC2CCCCC2)[C@@H](C)CN([C@H](C)CO)C(=O)c2cc(NC(=O)CCC(F)(F)F)ccc2O1`, the cytotoxicity call is “inactive”.

For the compound `Cc1noc(C)c1S(=O)(=O)N(C)C[C@@H]1OCc2cnnn2CCCC(=O)N([C@@H](C)CO)C[C@H]1C`, the cytotoxicity call is “inactive”.

As to `CCS(=O)(=O)N1C[C@]2(CCN(CC2)S(=O)(=O)c2cn(cn2)C)c2c(n(c3cc(ccc23)OC)C)[C@H]1CO`, the cytotoxicity call was “inactive”.

For `C[C@@H]1CCCCO[C@H](CN(C)S(=O)(=O)c2ccc(F)cc2)[C@H](C)CN([C@@H](C)CO)C(=O)c2cc(NC(=O)CCC(F)(F)F)ccc2O1`, the cytotoxicity call was “inactive”.

Take `C[C@H](CO)N1C[C@H](C)[C@@H](CN(C)Cc2ccc(Cl)c(Cl)c2)Oc2ccc(NC(=O)Cc3cn(C)c4ccccc34)cc2CC1=O`: the cytotoxicity call is “inactive”.

As for `C[C@@H]1CN([C@H](C)CO)C(=O)CCCn2cc(nn2)CO[C@H]1CN(C)C(=O)Nc1cccc(C(F)(F)F)c1`, the cytotoxicity call was “inactive”.

Consider `CN1CCN(C(=O)C[C@H]2CC[C@@H]3[C@H](COc4ccc(NC(=O)c5ccc(F)c(F)c5)cc4C(=O)N3C)O2)CC1`, for which the cytotoxicity call was “inactive”.

With `C[C@@H]1CN([C@@H](C)CO)C(=O)c2cc(C#CCN(C)C)cnc2O[C@@H]1CN(C)S(C)(=O)=O`, the cytotoxicity call is “inactive”.

With `Cc1ccc(S(=O)(=O)Nc2ccc3c(c2)C(=O)N([C@@H](C)CO)C[C@@H](C)[C@@H](CN(C)S(=O)(=O)c2ccc(F)cc2)O3)cc1`, the cytotoxicity call is “inactive”.

For the compound `C[C@H](CO)N1C[C@H](C)[C@H](CN(C)Cc2ccc(Cl)c(Cl)c2)OCCCC[C@H](C)Oc2ccc(NC(=O)Nc3ccccc3)cc2C1=O`, the cytotoxicity call is “inactive”.

As for `C[C@H](CO)N1C[C@H](C)[C@@H](CN(C)Cc2ccc(C(=O)Nc3ccccc3N)cc2)Oc2ccc(NC(=O)Nc3ccc(C(F)(F)F)cc3)cc2C1=O`, the cytotoxicity call was “inactive”.

With `COc1ccc(NC(=O)Nc2ccc3c(c2)C(=O)N([C@@H](C)CO)C[C@H](C)[C@H](CN(C)C(=O)NC2CCCCC2)OCCCC[C@@H](C)O3)cc1`, the cytotoxicity call was “inactive”.

As for `Nc1nnc(N)c2ccccc12`, the cytotoxicity call is “inactive”.

For the compound `COc1ccc(-c2cnc3c(c2)C(=O)N([C@H](C)CO)C[C@@H](C)[C@H](CN(C)C(=O)Cc2ccccn2)O3)cc1`, the cytotoxicity call was “inactive”.

Take `O=C(NO)c1ccc(C(=O)N/N=C/c2cccc(B(O)O)c2)cc1`: the cytotoxicity call was “inactive”.

Regarding `C[C@H]1CN([C@@H](C)CO)C(=O)c2cccc(NC(=O)Nc3ccc(F)cc3)c2O[C@H]1CN(C)Cc1ccc(-c2ccccc2)cc1`, the cytotoxicity call is “inactive”.

`Cc1noc(C)c1S(=O)(=O)Nc1ccc2c(c1)CC(=O)N([C@H](C)CO)C[C@@H](C)[C@H](CN(C)C(=O)Nc1ccccc1)O2`: the cytotoxicity call is “inactive”.

On to `C[C@H]1CN([C@@H](C)CO)C(=O)c2cc(NC(=O)Cn3cnnn3)ccc2O[C@H]1CN(C)Cc1ccc(Oc2ccccc2)cc1`, for which the cytotoxicity call is “inactive”.

Take `C[C@@H]1CN([C@H](C)CO)C(=O)c2cc(NC(=O)Nc3ccccc3)ccc2O[C@H]1CN(C)S(=O)(=O)c1cn(C)cn1`: the cytotoxicity call is “active”.

Take `C[C@@H]1CN([C@@H](C)CO)C(=O)c2cccc(NC(=O)C3CCCCC3)c2O[C@H]1CN(C)Cc1ccc(C(=O)Nc2ccccc2N)cc1`: the cytotoxicity call was “inactive”.

Values taken from the antibiotic and cytotoxicity screens of Wong et al. (2023).
